What was measured:
Assay in all cases: log2 ratio of Biotin-Ahx-Ub-VS probe labelling (fragment/DMSO); higher = less target engagement (more negative = stronger competition), active = hit call of the paper (q ≤ 0.05, log2 ratio ≤ -1)
Conditions in all cases: compound concentration: 200 uM; treatment time: 3 h
USP42 = biological target: T1, USP42 (UniProt Q9H9J4)
T1 sequence (whole entry): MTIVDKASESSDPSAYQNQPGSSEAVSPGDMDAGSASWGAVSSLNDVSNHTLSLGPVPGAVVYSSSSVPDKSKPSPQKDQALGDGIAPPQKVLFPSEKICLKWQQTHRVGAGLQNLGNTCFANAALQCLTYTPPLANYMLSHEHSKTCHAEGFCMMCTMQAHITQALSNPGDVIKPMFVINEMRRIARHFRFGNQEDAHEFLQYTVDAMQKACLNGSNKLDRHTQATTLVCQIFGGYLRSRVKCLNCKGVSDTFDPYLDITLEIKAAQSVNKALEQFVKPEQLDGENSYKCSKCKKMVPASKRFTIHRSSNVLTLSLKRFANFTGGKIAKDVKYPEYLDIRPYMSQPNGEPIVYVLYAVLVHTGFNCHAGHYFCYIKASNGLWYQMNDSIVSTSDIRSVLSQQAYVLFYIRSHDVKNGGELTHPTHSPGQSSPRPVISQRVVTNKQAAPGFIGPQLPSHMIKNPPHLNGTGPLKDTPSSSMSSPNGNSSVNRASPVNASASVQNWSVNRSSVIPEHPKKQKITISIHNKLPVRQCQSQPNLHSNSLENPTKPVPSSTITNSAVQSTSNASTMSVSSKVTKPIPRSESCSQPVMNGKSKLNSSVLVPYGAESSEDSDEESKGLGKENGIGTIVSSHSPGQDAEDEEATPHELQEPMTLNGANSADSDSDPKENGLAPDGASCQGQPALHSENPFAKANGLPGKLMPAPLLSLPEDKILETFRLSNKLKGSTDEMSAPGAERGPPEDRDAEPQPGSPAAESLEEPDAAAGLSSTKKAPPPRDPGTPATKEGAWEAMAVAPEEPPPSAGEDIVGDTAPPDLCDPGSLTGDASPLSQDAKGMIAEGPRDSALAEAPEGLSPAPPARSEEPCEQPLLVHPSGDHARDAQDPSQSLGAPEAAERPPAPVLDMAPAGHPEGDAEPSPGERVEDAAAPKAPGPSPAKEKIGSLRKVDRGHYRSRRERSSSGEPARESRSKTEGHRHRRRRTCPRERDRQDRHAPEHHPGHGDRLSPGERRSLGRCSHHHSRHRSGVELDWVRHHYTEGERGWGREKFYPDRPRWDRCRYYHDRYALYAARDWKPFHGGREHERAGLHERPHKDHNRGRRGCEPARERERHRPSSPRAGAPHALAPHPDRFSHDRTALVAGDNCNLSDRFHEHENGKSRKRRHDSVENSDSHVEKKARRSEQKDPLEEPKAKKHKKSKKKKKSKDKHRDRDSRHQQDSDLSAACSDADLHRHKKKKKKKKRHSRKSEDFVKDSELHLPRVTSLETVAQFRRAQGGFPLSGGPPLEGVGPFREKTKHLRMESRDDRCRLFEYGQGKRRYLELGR
In short: (§1)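 Labelled DUBs from HEK293T lysate were NeutrAvidin-enriched, digested with LysC and trypsin, and run by diaPASEF LC-MS/MS. Before that, each 495 µg sample in Tris/CHAPS/IGEPAL buffer with protease inhibitors was treated in triplicate with fragment at 200 µM or vehicle for 3 h, then with Biotin-Ahx-Ub-VS at 0.5 µM final for 1 h. Values are average log2 ratios of fragment over vehicle by unpaired t-test, based on global-median-normalised Spectronaut label-free quantities from proteins with ≥2 unique peptides.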

USP46 = USP46 (UniProt P62068)
In short: as §1

USP47 = biological target: T2, USP47 (UniProt Q96K76)
T2 sequence (whole entry): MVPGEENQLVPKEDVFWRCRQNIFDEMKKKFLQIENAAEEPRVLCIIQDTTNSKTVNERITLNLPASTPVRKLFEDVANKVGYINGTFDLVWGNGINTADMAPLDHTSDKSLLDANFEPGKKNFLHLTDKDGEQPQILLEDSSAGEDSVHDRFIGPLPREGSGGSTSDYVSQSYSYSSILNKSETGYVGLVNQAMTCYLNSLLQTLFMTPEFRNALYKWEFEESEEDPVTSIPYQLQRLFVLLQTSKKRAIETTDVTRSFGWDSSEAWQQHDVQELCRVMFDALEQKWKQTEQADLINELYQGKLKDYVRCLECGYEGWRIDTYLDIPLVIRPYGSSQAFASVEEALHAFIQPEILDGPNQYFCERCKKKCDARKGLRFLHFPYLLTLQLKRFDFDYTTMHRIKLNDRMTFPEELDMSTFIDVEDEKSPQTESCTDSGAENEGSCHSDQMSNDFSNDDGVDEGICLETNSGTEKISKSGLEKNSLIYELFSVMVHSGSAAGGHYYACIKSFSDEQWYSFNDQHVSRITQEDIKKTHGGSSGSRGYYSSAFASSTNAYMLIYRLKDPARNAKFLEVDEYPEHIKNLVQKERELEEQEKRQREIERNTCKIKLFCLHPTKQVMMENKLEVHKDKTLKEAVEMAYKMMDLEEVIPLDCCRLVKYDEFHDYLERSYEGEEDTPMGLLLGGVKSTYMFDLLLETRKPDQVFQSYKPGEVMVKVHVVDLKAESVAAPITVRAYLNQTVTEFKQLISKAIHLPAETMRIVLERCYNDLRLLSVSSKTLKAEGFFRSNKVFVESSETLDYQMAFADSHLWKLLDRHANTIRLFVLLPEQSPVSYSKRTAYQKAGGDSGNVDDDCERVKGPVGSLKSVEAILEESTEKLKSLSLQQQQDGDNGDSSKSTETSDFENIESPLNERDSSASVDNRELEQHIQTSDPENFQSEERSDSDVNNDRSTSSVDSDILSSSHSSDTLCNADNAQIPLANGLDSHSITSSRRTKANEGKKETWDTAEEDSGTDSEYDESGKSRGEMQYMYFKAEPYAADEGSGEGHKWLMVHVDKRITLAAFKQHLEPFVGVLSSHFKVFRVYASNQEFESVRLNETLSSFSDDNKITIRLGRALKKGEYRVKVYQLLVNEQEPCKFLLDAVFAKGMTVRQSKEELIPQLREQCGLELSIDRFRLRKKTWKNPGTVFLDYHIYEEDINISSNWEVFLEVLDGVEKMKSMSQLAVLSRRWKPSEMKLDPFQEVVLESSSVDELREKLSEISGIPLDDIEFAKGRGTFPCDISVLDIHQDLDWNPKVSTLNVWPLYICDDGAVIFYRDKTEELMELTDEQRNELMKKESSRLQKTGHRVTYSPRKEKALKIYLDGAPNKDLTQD
In short: as §1

USP48 = biological target: T3, USP48 (UniProt Q86UV5)
T3 sequence (whole entry): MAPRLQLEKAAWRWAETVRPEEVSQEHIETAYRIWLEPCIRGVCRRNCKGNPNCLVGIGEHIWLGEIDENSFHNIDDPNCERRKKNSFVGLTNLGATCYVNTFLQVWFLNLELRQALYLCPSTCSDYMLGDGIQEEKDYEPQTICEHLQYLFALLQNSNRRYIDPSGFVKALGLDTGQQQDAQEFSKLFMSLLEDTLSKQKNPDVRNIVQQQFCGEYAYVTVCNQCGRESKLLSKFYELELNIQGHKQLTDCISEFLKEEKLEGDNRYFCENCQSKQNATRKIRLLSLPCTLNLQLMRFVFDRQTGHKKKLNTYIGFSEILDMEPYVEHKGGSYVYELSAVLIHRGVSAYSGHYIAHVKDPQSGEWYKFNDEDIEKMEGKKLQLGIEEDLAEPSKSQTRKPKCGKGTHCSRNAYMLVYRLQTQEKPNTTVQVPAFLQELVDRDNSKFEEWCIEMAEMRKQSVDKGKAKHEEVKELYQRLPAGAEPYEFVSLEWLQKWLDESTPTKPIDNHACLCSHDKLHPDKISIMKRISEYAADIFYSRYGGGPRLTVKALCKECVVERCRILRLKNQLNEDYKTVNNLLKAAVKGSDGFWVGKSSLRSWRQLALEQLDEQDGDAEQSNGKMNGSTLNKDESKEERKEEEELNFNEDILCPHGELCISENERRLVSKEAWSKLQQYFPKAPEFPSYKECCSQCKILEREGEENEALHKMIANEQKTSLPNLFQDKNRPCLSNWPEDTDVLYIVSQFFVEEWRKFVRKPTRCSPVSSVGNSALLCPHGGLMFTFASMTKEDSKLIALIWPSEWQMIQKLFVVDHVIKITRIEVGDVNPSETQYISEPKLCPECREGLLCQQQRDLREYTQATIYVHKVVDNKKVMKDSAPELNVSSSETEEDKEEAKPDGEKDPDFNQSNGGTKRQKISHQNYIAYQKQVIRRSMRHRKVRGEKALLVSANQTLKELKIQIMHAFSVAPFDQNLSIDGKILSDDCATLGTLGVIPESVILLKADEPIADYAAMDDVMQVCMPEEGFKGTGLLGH
In short: as §1

USP5 = biological target: T4, USP5 (UniProt P45974)
T4 sequence (whole entry): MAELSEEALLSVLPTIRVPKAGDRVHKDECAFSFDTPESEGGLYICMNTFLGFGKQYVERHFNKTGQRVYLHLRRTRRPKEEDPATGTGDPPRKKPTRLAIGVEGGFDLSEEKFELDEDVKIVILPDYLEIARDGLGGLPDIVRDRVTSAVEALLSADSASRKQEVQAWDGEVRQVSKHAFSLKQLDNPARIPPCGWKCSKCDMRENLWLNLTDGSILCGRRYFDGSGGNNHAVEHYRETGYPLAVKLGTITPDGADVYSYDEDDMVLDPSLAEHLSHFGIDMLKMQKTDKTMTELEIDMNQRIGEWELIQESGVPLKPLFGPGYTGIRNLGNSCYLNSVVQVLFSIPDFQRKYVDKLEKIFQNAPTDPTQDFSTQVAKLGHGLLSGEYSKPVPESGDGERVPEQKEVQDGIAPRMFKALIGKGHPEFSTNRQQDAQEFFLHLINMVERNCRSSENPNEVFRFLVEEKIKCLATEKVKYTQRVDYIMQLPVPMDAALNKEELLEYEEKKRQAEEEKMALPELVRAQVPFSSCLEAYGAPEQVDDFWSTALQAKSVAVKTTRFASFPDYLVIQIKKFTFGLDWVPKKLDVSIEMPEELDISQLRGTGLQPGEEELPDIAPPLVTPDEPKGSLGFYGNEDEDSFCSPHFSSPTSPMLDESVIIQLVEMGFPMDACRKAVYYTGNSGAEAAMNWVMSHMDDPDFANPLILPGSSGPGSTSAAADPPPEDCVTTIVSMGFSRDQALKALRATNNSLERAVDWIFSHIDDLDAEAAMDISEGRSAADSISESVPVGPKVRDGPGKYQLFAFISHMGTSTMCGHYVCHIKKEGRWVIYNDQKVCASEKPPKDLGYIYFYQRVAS
In short: as §1

USP54 = USP54 (UniProt Q70EL1)
In short: as §1

USP7 = USP7 (UniProt Q93009)
In short: as §1

USP8 = biological target: T5, USP8 (UniProt P40818)
T5 sequence (whole entry): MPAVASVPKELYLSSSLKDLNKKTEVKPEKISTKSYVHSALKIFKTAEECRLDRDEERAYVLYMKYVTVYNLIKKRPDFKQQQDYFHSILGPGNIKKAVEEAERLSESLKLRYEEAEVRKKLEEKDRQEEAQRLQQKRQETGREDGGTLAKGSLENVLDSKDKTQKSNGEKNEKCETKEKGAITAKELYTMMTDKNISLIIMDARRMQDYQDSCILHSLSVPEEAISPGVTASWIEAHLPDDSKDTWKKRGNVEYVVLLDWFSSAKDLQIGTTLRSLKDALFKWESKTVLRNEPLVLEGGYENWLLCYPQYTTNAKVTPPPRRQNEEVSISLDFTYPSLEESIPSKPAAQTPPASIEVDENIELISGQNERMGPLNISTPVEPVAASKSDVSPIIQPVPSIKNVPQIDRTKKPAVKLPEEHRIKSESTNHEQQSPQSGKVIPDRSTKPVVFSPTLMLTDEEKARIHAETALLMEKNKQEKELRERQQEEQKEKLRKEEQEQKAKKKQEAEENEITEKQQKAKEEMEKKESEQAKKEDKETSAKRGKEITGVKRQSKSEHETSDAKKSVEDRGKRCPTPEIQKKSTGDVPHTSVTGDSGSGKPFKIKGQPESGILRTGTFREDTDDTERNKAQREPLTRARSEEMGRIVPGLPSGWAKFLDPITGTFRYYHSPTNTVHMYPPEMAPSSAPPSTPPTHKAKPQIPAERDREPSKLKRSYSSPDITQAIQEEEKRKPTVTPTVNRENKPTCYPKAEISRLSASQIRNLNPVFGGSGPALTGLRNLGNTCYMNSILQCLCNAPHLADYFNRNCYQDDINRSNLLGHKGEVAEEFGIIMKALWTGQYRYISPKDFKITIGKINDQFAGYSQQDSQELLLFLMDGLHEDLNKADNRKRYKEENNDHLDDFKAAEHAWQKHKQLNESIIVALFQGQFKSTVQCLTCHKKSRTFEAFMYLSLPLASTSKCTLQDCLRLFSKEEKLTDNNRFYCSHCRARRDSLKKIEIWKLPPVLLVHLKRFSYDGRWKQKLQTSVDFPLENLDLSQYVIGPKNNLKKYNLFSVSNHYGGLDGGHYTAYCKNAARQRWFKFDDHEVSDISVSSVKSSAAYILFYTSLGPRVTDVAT
In short: as §1

Measured: log2 ratio of Biotin-Ahx-Ub-VS probe labelling

Sequence of USP54 (Q70EL1 whole entry): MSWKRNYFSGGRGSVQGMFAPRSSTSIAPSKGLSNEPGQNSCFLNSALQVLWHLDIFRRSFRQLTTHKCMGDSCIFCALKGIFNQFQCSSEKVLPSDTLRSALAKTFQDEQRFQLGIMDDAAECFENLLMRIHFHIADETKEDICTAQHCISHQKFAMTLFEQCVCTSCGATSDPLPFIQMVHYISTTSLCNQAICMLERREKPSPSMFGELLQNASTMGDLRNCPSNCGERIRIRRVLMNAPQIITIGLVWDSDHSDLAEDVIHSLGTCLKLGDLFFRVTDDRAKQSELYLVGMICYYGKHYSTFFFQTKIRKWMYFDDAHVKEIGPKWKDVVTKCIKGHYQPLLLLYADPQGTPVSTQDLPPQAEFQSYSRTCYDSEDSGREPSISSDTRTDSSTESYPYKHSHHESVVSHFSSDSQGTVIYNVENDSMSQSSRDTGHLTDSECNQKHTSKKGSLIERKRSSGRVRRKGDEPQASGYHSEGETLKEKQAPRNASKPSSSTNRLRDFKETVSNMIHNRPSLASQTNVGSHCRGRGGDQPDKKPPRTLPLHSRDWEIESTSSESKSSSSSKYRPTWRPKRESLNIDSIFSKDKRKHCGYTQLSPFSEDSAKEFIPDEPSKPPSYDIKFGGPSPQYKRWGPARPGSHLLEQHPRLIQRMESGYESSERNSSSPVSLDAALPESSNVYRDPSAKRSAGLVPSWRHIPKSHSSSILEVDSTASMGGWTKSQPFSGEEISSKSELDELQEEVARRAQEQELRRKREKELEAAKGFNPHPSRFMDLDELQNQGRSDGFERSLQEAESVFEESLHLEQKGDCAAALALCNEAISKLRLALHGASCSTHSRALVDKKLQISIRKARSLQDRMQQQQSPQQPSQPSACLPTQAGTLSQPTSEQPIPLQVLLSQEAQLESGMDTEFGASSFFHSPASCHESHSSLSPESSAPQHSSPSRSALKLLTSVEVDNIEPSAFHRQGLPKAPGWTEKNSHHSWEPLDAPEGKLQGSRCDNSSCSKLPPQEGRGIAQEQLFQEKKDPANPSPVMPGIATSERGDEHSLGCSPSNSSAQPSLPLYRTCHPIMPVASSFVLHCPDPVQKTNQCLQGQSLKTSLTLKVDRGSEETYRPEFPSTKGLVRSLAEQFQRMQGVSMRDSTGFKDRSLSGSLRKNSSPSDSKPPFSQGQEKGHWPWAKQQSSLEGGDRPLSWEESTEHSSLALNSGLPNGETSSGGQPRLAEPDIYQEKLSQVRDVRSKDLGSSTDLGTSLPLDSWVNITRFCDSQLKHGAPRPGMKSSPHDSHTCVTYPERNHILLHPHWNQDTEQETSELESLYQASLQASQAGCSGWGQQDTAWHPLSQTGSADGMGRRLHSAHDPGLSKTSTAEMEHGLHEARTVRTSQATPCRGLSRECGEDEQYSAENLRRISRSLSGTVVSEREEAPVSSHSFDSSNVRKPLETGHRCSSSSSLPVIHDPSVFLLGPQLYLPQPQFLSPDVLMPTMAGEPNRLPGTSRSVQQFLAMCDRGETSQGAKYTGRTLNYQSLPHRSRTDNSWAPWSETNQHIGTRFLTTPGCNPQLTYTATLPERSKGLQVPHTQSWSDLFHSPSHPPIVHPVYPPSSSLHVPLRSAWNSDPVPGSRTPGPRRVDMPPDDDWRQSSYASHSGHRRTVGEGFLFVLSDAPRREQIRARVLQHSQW
Sequence of USP46 (P62068 whole entry): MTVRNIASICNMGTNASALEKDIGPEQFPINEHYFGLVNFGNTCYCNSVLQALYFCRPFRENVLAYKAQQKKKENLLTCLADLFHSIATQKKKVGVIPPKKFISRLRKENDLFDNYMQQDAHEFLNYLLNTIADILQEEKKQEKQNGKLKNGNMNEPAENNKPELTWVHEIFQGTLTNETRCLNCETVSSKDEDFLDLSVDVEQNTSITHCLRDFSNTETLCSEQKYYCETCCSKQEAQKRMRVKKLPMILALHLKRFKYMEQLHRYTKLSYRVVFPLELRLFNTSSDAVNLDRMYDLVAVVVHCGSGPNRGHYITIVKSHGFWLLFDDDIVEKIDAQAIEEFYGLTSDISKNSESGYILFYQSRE
Sequence of USP7 (Q93009 whole entry, looked up): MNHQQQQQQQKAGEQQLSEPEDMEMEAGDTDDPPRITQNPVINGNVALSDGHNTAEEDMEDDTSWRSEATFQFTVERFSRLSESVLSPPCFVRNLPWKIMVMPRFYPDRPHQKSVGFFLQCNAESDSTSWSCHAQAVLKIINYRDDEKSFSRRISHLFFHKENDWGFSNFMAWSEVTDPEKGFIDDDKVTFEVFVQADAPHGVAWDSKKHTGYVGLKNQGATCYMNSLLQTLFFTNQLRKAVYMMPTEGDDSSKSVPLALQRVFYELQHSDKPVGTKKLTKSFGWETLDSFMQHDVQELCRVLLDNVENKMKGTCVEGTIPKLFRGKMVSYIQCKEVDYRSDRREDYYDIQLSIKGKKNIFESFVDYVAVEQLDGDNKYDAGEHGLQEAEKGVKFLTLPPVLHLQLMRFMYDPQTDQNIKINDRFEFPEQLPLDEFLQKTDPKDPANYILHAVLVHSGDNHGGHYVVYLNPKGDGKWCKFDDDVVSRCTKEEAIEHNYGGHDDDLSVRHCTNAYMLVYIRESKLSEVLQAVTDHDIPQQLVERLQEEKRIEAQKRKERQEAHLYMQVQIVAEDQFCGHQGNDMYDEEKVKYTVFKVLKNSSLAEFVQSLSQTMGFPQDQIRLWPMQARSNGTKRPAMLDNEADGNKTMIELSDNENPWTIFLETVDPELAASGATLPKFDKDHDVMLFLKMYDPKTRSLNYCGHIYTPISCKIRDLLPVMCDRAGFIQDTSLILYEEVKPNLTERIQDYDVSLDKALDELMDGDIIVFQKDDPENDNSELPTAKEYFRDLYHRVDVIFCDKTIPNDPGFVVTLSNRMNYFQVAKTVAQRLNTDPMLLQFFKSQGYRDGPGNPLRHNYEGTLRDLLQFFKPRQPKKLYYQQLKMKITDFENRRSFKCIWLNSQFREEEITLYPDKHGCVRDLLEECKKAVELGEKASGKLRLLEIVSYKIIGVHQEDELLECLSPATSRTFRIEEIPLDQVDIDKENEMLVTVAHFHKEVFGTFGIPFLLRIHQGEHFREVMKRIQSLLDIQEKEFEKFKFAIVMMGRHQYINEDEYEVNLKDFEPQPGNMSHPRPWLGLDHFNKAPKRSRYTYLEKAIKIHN

Cl.O=C(CCl)NCc1ccnc(Oc2ccccc2F)c1
inactive: USP42 -0.336 | USP46 0.0702 | USP47 -0.71 | USP48 -0.278 | USP5 0.126 | USP54 0.365 | USP7 -0.357 | USP8 -0.181
